# Source: PubChem BioAssay
# “And” between values parts separate entries of the source, which are not always exact repeats. Identical values can stand only once. The source made the active and inactive calls. Unless noted, no stated cut-off is given here; in the data, active means inhibition above about 80%; inactive means the rest.
# Tests used:
# [1] = LFS_MB_P medulloblastoma growth inhibition, cell-based, chromothripsis tumors, cisplatin or BGB combos (AID 1671449); details: LFS_MB_P medulloblastoma cells;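 further: cells exposed for 96 hours; 0% = vehicle DMSO and 100% = killing by high DMSO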
# [2] = HDN33 neuroblastoma growth inhibition, cell-based, chromothripsis tumors, cisplatin or BGB combos (AID 1671450); details: HDN33 neuroblastoma cells, stronger effect = higher value;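 further: cells exposed to compound for four days; 0% = vehicle DMSO and 100% = cell killing by high DMSO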
# [3] = ICB984 medulloblastoma cell growth inhibition, synergistic combos for chromothripsis tumors, cisplatin or BGB combos (AID 1671451; call rule not given here;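 further: cells exposed for 96 hours before readout; 0% = vehicle DMSO and 100% = killing by high DMSO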); details: ICB984 medulloblastoma cells, drug combinations, stronger effect = higher value
# [4] = LFS_MB_1R medulloblastoma cell growth inhibition, synergistic combos for chromothripsis tumors, cisplatin or BGB combos (AID 1671452); details: LFS_MB_1R medulloblastoma cells, stronger effect = higher value;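 further: cells exposed for 96 hours before readout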
# [5] = HTB85 osteosarcoma cell growth inhibition, synergistic combos for chromothripsis tumors, BGB or cisplatin IC20 combos (AID 1671453); details: HTB85 osteosarcoma cells, drug combinations, stronger effect = higher value;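 further: cells exposed for 96 hours before readout; 0% = vehicle DMSO and 100% = high DMSO killing control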
# [6] = CRL2098 osteosarcoma cell growth inhibition, synergistic combos for chromothripsis tumors, BGB or cisplatin IC20 combos (AID 1671454); details: CRL2098 osteosarcoma cells, drug combinations, stronger effect = higher value;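 further: cells exposed for 96 h before readout; 0% = vehicle DMSO and 100% = killing by high DMSO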
# [7] = HD-MB03 medulloblastoma cell growth inhibition, synergistic combos for chromothripsis tumors, BGB or cisplatin IC20 combos (AID 1671455; in the data active means inhibition above about 83%;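 further: 0% = vehicle DMSO and 100% = high DMSO as cytotoxic control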); details: HD-MB03 medulloblastoma cells, stronger effect = higher value
# [8] = UWB1.289 ovarian carcinoma cell growth inhibition, synergistic combos for chromothripsis tumors, BGB or cisplatin combos (AID 1671456); details: UWB1.289 ovarian carcinoma cells, stronger effect = higher value;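 further: cells exposed to compound for four days; 0% = vehicle DMSO and 100% = killing by high DMSO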
# [9] = LFS_MB_2R medulloblastoma cell growth inhibition, synergistic combos for chromothripsis tumors, cisplatin combos (AID 1671457); details: LFS_MB_2R medulloblastoma cells, stronger effect = higher value;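 further: cells exposed to compound for four days before readout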
# [10] = MDA-MB-436 breast carcinoma cell growth inhibition, synergistic combos for chromothripsis tumors, BGB or cisplatin combos (AID 1671458; call rule not given here;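 further: cells exposed for 96 hours; 0% = vehicle DMSO and 100% = killing by high DMSO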); details: MDA-MB-436 breast carcinoma growth inhibition, drug combinations, stronger effect = higher value
# [11] = UWB1.289_BRCA1 ovarian cancer growth, cell-based, BGB or cisplatin combinations (AID 1671459); details: UWB1.289 BRCA1 ovarian carcinoma, drug combinations, stronger effect = higher value
# [12] = human astrocyte viability loss, single and combined drugs, cytotoxicity control for chromothriptic childhood tumor combination screen, cell-based, BGB or cisplatin IC20 combos (AID 1671460); details: Human astrocytes, drug combinations, stronger effect = higher value;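 further: cells exposed to compounds for 96 hours before viability readout; 0% = vehicle and 100% = killing control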
# [13] = growth inhibition of BT084 medulloblastoma cells, cell-based, ICGC_MB145, cisplatin and BGB IC40 combos (AID 1671461); details: drug combinations, stronger effect = higher value;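 further: cells exposed to drugs for 96 hours; 0% = vehicle DMSO and 100% = high DMSO full killing control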
# [14] = growth inhibition of RCMB18 medulloblastoma cells, cell-based, cisplatin and BGB IC40 combos (AID 1671462); details: stronger effect = higher value;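 further: cells exposed to compound for four days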
# [15] = growth inhibition of CRL1545 osteosarcoma cells, cell-based, cisplatin and BGB IC20 combos (AID 1671464); details: stronger effect = higher value;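 further: cells exposed to compound for 96 hours before readout; 0% = vehicle DMSO and 100% = high DMSO killing control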
# [16] = viability rescue of complex I mutant cybrids, primary screen, cell-based, galactose medium, ATP luminescence (AID 1645843;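 active means z-score of at least 1.8 in each of two replicates, scored against plate mean and spread of sample wells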;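 further: positive z means more ATP and so rescue of galactose-driven cybrid death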); details: complex I mutant cybrid cells, 72 h, stronger effect = higher value
# [17] = at 0.5 µM, stronger effect = higher value
# [18] = measured here: combination with BGB IC20, at 0.005 µM
# [19] = measured here: combination with BGB IC40, at 0.005 µM
# [20] = measured here: combination with BGB IC40, at 0.05 µM
# [21] = measured here: combination with cisplatin, at 0.5 µM, stronger effect = higher value
# [22] = measured here: combination with cisplatin, at 5 µM, stronger effect = higher value
# [23] = measured here: with BGB IC20 combination, at 0.5 µM
# [24] = measured here: with cisplatin IC20 combination, at 0.5 µM
# [25] = measured here: 5 uM single agent, at 5 µM
# [26] = measured here: combination with cisplatin, at 0.5 µM
# [27] = measured here: combination with cisplatin, at 5 µM
# [28] = measured here: with BGB IC20, at 0.5 µM
# [29] = measured here: with BGB IC20, at 5 µM
# [30] = measured here: with cisplatin IC20, at 0.5 µM
# [31] = measured here: with cisplatin IC20, at 5 µM
# [32] = measured here: combination with BGB at IC20, at 0.5 µM
# [33] = measured here: combination with cisplatin at IC20, at 0.5 µM
# [34] = measured here: combo with BGB at IC20, at 0.5 µM
# [35] = measured here: combo with cisplatin at IC20, at 0.5 µM
# [36] = measured here: inhibition with BGB combination, at 0.05 µM
# [37] = measured here: inhibition with cisplatin combination, at 0.05 µM
# [38] = measured here: BGB combination, at 0.5 µM
# [39] = measured here: BGB combination, at 5 µM
# [40] = measured here: cisplatin combination, at 0.5 µM
# [41] = measured here: cisplatin combination, at 5 µM
# [42] = BGB combination, concentration series, at 5 µM
# [43] = cisplatin combination, concentration series, at 5 µM
# [44] = measured here: combo with BGB IC20, at 0.5 µM
# [45] = measured here: combo with cisplatin IC20, at 0.5 µM
# [46] = cisplatin combination, at 0.5 µM
# [47] = measured here: BGB IC40 combination 0.05 uM, at 0.05 µM
# [48] = measured here: BGB IC40 combination, at 0.05 µM
smiles,measurement,setting,value
CON=C1CN(c2nc3c(cc2F)c(=O)c(C(=O)O)cn3C2CC2)CC1CN (stereo not drawn),inhibition,[1]; [17],-25.3% (inactive)
same,inhibition,[1]; [18],-14.3%
same,inhibition,[1]; [19],-29%
same,inhibition,[1]; [20],-34.5%
same,inhibition,[1]; [21],-40.3%
same,inhibition,[1]; [22],-32.3%
same,inhibition,"[2]; BGB combo, at 5 µM",-16.7%
same,inhibition,[2]; at 0.5 µM,7.67% (inactive)
same,inhibition,"[2]; cisplatin combo, at 5 µM",-7.53%
same,inhibition,[2]; [23],8.62%
same,inhibition,[2]; [24],24.5%
same,inhibition,"[2]; single agent, at 5 µM",-10.6%
same,inhibition,"[3]; BGB IC20 combo, at 0.005 µM",-9.19%
same,inhibition,"[3]; BGB IC40 combo, at 0.005 µM",-11.5%
same,inhibition,"[3]; BGB IC40 combo, at 0.05 µM",-24.2%
same,inhibition,[3]; at 0.5 µM,-23.7% (inactive)
same,inhibition,"[3]; cisplatin combo, at 0.05 µM",-30.6%
same,inhibition,"[3]; cisplatin combo, at 0.5 µM",-28.8%
same,inhibition,"[3]; cisplatin combo, at 5 µM",-12.6%
same,inhibition,[3]; [25],-12.7%
same,inhibition,[4]; at 0.5 µM,-19.1% (inactive)
same,inhibition,[4]; [20],-15.4%
same,inhibition,[4]; [26],-33.2%
same,inhibition,[4]; [27],-30.4%
same,inhibition,[5]; at 0.5 µM,5.68% (inactive)
same,inhibition,[5]; [28],30.9%
same,inhibition,[5]; [29],13.1%
same,inhibition,[5]; [30],-15.5%
same,inhibition,[5]; [31],2.1%
same,inhibition,"[5]; single agent, at 5 µM",3.62%
same,inhibition,[6]; at 0.5 µM,-6.34% (inactive)
same,inhibition,[6]; [32],-22.3%
same,inhibition,[6]; [33],10.2%
same,inhibition,[7]; at 0.5 µM,-12.3% (inactive)
same,inhibition,[7]; [34],-16.7%
same,inhibition,[7]; [35],-12.2%
same,inhibition,[8]; at 0.5 µM,-4.81% (inactive)
same,inhibition,[8]; [36],-8.23%
same,inhibition,[8]; [37],-6.42%
same,inhibition,[9]; at 0.5 µM,-15.8% (inactive)
same,inhibition,[9]; [26],-15.1%
same,inhibition,[9]; [27],-25.5%
same,inhibition,[10]; at 0.5 µM,-11.3% (inactive)
same,inhibition,[10]; [38],-3.57%
same,inhibition,[10]; [39],-21.3%
same,inhibition,[10]; [40],-27.7%
same,inhibition,[10]; [41],-9.24%
same,inhibition,[11]; [42],-28.4%
same,inhibition,[11]; at 0.5 µM,-4.07% (inactive)
same,inhibition,[11]; [43],-3.27%
same,inhibition,[12]; at 0.5 µM,0.97% (inactive)
same,inhibition,[12]; [44],7.71%
same,inhibition,[12]; [45],2.88%
same,inhibition,[13]; at 0.5 µM,-10.5% (inactive)
same,inhibition,[13]; [46],-2.65%
same,inhibition,"[13]; cisplatin combination, at 5 µM",-140%
same,inhibition,[13]; [47],-26.9%
same,inhibition,"[13]; single agent, at 5 µM",-46.4%
same,inhibition,[14]; at 0.5 µM,-9.98% (inactive)
same,inhibition,"[14]; cisplatin combo, at 5 µM",24.4%
same,inhibition,[14]; [48],-6.9%
same,inhibition,[14]; [26],6.35%
same,inhibition,"[14]; single agent, at 5 µM",-19.4%
same,inhibition,[15]; at 0.5 µM,-0.16% (inactive)
same,inhibition,[15]; [23],-14.3%
same,inhibition,[15]; [24],5.39%
same,inhibition,"[15]; single agent, at 0.05 µM",4.29%
same,inhibition,"[15]; single agent, at 5 µM",16.8%
Cc1ccccc1-c1cccc(N2CCC(N3CCN(C)C(C)C3)CC2)c1 (stereo not drawn),z-score,[16],1.36 (inactive)
CCCC(C)N(CC)C(=O)c1ccc(C#CC(C)(C)O)o1 (stereo not drawn),z-score,[16],-0.525 (inactive)
Nc1nc(F)nc2c1ncn2C1OC(CO)C(O)C1O (stereo not drawn),inhibition,[1]; [17],-23.4% (inactive) and 5.5% (inactive)
same,inhibition,[1]; [18],-13.1% and 10.2%
same,inhibition,[1]; [19],-4.16% and 17.3%
same,inhibition,[1]; [20],-14.8% and 4.66%
same,inhibition,[1]; [21],-27.4% and 14.8%
same,inhibition,[1]; [22],85.8% and 94.5%
same,inhibition,"[2]; BGB combo, at 5 µM",27.6% and 14.7%
same,inhibition,[2]; at 0.5 µM,-7.43% (inactive) and -36.4% (inactive)
same,inhibition,"[2]; cisplatin combo, at 5 µM",20.8% and 7.89%
same,inhibition,[2]; [23],3.36% and -26.3%
same,inhibition,[2]; [24],-16.4% and -54.5%
same,inhibition,"[2]; single agent, at 5 µM",45.6% and 12.3%
same,inhibition,"[3]; BGB IC20 combo, at 0.005 µM",20.7% and -6.33%
same,inhibition,"[3]; BGB IC40 combo, at 0.005 µM",-14.7% and -39.6%
same,inhibition,"[3]; BGB IC40 combo, at 0.05 µM",0.533% and 4.89%
same,inhibition,[3]; at 0.5 µM,-14.3% (inactive) and -20.5% (inactive)
same,inhibition,"[3]; cisplatin combo, at 0.05 µM",-3.04% and 2.23%
same,inhibition,"[3]; cisplatin combo, at 0.5 µM",-8.41% and -26.1%
same,inhibition,"[3]; cisplatin combo, at 5 µM",-23% and -33%
same,inhibition,[3]; [25],-7.66% and -8.57%
same,inhibition,[4]; at 0.5 µM,-2.13% (inactive) and -19.9% (inactive)
same,inhibition,[4]; [20],3.73% and -32%
same,inhibition,[4]; [26],9.09% and -1.53%
same,inhibition,[4]; [27],76.5% and 57.3%
same,inhibition,[5]; at 0.5 µM,3.43% (inactive) and -25.3% (inactive)
same,inhibition,[5]; [28],-0.749% and -38.9%
same,inhibition,[5]; [29],44.9% and 11%
same,inhibition,[5]; [30],2.7% and -32%
same,inhibition,[5]; [31],37% and 41.2%
same,inhibition,"[5]; single agent, at 5 µM",58.5% and 39.5%
same,inhibition,[6]; at 0.5 µM,94% (active) and 94.9% (active)
same,inhibition,[6]; [32],94.8% and 95%
same,inhibition,[6]; [33],91.9% and 95.1%
same,inhibition,[7]; at 0.5 µM,5.8% (inactive) and 2.84% (inactive)
same,inhibition,[7]; [34],3.8% and -3.69%
same,inhibition,[7]; [35],2.93% and 14.9%
same,inhibition,[8]; at 0.5 µM,2.58% (inactive) and -11.8% (inactive)
same,inhibition,[8]; [36],-5.13% and -19.7%
same,inhibition,[8]; [37],-18.9% and -14.7%
same,inhibition,[9]; at 0.5 µM,12% (inactive) and -3.14% (inactive)
same,inhibition,[9]; [26],3.75% and 4.65%
same,inhibition,[9]; [27],69.4% and 48.7%
same,inhibition,[10]; at 0.5 µM,2.72% (inactive) and -8.67% (inactive)
same,inhibition,[10]; [38],0.63% and 6.32%
same,inhibition,[10]; [39],12.4%
same,inhibition,[10]; [40],-0.776% and -26.9%
same,inhibition,[10]; [41],1.99% and 20.7%
same,inhibition,[11]; [42],34% and 13%
same,inhibition,[11]; at 0.5 µM,3.6% (inactive) and -10.5% (inactive)
same,inhibition,[11]; [43],32.8% and 23%
same,inhibition,[12]; at 0.5 µM,13.7% (inactive) and -16.7% (inactive)
same,inhibition,[12]; [44],0.417% and -14%
same,inhibition,[12]; [45],20% and -36.2%
same,inhibition,[13]; at 0.5 µM,-17.4% (inactive) and 8.96% (inactive)
same,inhibition,[13]; [46],-38.6% and 6.07%
same,inhibition,"[13]; cisplatin combination, at 5 µM",36.8% and 59.3%
same,inhibition,[13]; [47],-18.2% and 2.24%
same,inhibition,"[13]; single agent, at 5 µM",-9.05% and -4.51%
same,inhibition,[14]; at 0.5 µM,0.9% (inactive) and -15.3% (inactive)
same,inhibition,"[14]; cisplatin combo, at 5 µM",44.7% and 68%
same,inhibition,[14]; [48],1.47% and -4.03%
same,inhibition,[14]; [26],30.2% and -17.9%
same,inhibition,"[14]; single agent, at 5 µM",8.81% and -20.7%
same,inhibition,[15]; at 0.5 µM,8.8% (inactive) and -39.7% (inactive)
same,inhibition,[15]; [23],5.25% and -35.7%
same,inhibition,[15]; [24],9.12% and -44.9%
same,inhibition,"[15]; single agent, at 0.05 µM",-7.3% and -43.1%
same,inhibition,"[15]; single agent, at 5 µM",24% and -66.2%
